D3 antag = qHTS of D3 Dopamine Receptor Antagonist: qHTS; D(3) dopamine receptor (Homo sapiens), P35462; D3R cells, DiscoveRx beta-arrestin luminescence, antagonist mode; stronger effect = lower value; max response, negative = inhibition, %; actives 2.5% (n = 360,000); in the data active = max response below about -50%; inconclusive = no clear call, values can overlap the other calls
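Cells plated overnight at 1500 cells/well, then exposed to library compounds with dopamine controls for 90 minutes at 37 degrees C. DiscoveRx reagent added for 30–60 minutes at room temperature; luminescence read, quantitative HTS format.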
TRPML1 agonist = qHTS for Agonists of the Human Mucolipin Transient Receptor Potential 1 (TRPML1) | activation, % (concentration not given with the values) | TRPML1-expressing cells, Ca2+ dye fluorescence, FDSS | actives 0.12% (n = 410,000) | Mucolipin-1 (Homo sapiens), Q9GZU1; in the data active = activation above about 50%; inconclusive = mostly about 30% to 49%
Target sequence (Q9GZU1 whole entry, looked up): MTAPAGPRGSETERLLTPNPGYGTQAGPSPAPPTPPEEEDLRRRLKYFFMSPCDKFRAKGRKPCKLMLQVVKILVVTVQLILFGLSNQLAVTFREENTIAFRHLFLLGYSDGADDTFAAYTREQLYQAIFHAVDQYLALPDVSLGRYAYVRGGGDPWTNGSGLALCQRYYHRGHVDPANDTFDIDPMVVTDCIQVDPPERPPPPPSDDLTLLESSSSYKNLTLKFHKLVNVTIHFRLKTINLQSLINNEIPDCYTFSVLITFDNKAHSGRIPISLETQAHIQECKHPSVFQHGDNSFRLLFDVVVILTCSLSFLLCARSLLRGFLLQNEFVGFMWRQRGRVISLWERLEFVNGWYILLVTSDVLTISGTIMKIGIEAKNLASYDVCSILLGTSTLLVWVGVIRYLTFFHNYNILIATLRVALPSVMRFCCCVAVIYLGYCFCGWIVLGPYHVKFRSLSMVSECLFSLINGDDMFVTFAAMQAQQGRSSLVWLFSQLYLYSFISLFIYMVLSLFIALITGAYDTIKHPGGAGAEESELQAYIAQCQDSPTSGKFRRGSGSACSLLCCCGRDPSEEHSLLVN
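In this qHTS format, compounds were pin-transferred onto Ca8-dye-loaded TRPML1-DL cells induced with Tet overnight, and intracellular Ca2+ fluorescence was recorded kinetically for 110 s after a 10 s baseline. A subsequent 4uM final 54-4 (EC80) addition followed by a second 110 s read served as the antagonist phase.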
TRPML1 inh = qHTS for Inhibitors of the Human Mucolipin Transient Receptor Potential 1 (TRPML1); Mucolipin-1 (Homo sapiens), Q9GZU1; TRPML1-inducible cells, Ca2+ dye fluorescence, FDSS; stronger effect = lower value; inhibition of EC80 agonist-evoked calcium signal; activity change, negative = inhibition, % (test concentration not listed); actives 0.02% (n = 390,000); AID 624415, 2012; in the data active = activity change below about -50%; inconclusive = between about -30% and that limit;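 note: stimulus is agonist 54-4 at its EC80 concentration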
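TRPML1-DL cells, Tet-induced overnight (~16 h, 37 °C) at 1,500 cells/well, were loaded with Ca8 no-wash dye plus quencher for 45-90 min at room temperature. Compounds were pinned during FDSS kinetic reading; agonist 54-4 at EC80 (4 uM final) then added.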
DRD3 agonist = qHTS of D3 Dopamine Receptor Agonist: qHTS | D(3) dopamine receptor (Homo sapiens), P35462 | D3R DiscoveRx beta-arrestin cells, luminescence, 90 min | max activation, % | actives 0.58% (n = 410,000) | AID 652048, 2013; in the data active = max activation above about 30%
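Cells at 1500/well, incubated overnight, then treated with pinned compounds (dopamine as control) for 90 min at 37 degrees C. DiscoveRx reagent added for 30 - 60 minutes at room temperature; luminescence read.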
Each line names hits and unclear results; the compound was inactive in the other large screens; ! = not active in a repeat. Hits are enriched below; roughly 2.9% of the tested compounds scored in any of these assays.

CC(C)(C)C(=O)NC(=S)NNC(=O)c1sc2ccccc2c1Cl	TRPML1 agonist 71
Cc1cccc(CCNC(=O)c2ccc(CSCc3cccc(Cl)c3)o2)c1	none (no result: D3 antag)
O=[N+]([O-])c1ccc(-[n+]2ccc3ccccc3c2)c([N+](=O)[O-])c1	D3 antag -106
COc1cc(/C=C/C(=O)OC2CC3CCC2(C)C3(C)C)ccc1O (stereo not given)	D3 antag -50 (no result: TRPML1 agonist, TRPML1 inh)
CCCN1C2CCCC1CC(NC(=O)c1ccccc1OCC)C2 (stereo not given)	D3 antag inconclusive
Cc1c(Cl)cccc1NC(=O)CC(c1ccc(F)cc1)N1Cc2ccccc2C1=O (stereo not given)	none (no result: D3 antag)
COc1cccc(NC(=O)Cn2nnc(-c3nc(-c4ccccc4)no3)c2N)c1	none (no result: D3 antag)
CC(C)[C@H]1COCCS(=O)(=O)N1Cc1cccc([N+](=O)[O-])c1	none (no result: D3 antag, TRPML1 inh, DRD3 agonist)
O=C(CCc1ccc(O)c(O)c1)NNC(=S)Nc1ccc(Br)cc1Cl	D3 antag inconclusive, DRD3 agonist 37.3
CN(C)CCNc1ncnc2ccccc12	none
COc1ccc2c(c1)C=C/C2=C/c1ccc(N(C)C)cc1	none (no result: D3 antag, TRPML1 inh, DRD3 agonist)
CC1COCC(C)N1C(=O)c1cccnc1 (stereo not given)	D3 antag -125
NC(CO)c1csc(Nc2ccc(C(F)(F)F)cn2)n1 (stereo not given)	none
O=[N+]([O-])c1ccc(SNc2ccccc2)c([N+](=O)[O-])c1	none
CCCCN(CC)CCCNC(=O)c1cc2cc3ccc(OC)cc3nc2o1	D3 antag -72
COc1ccc(-n2c(=O)c3c4c(sc3n(Cc3ccc(C)cc3C)c2=O)CCC4)c(OC)c1	none (no result: D3 antag)
COc1ccc(N(C)C(=O)CCn2cnc3onc(-c4ccc(F)cc4)c3c2=O)c(OC)c1	none (no result: D3 antag)
O=S(=O)(Nc1ccc(F)cc1F)c1ccc(-n2cccn2)cc1	none (no result: D3 antag)
CSc1cccc(NC(=S)N(CCCN2CCCC2)Cc2cccs2)c1	D3 antag -64
CCN(CC)c1ccc2nc3ccc(N)cc3[n+](-c3ccccc3)c2c1	D3 antag -56
CN(CCNC(=O)CCCOc1cc(=O)n(C)c2ccccc12)Cc1ccccc1	D3 antag -93
CCN1CCN(S(=O)(=O)c2ccc(Cl)c(C(=O)Nc3ccccc3N3CCCC3)c2)CC1	none
CC(NC(=O)CSc1nc(-c2cccc(Cl)c2)nc2cc(=O)[nH]n12)c1nc2ccccc2n1C (stereo not given)	none (no result: D3 antag)
CCCCSc1nnc2c(n1)OC(C)N(C(C)=O)c1ccccc1-2 (stereo not given)	none (no result: D3 antag)
COc1cccc(NC(=O)C(=O)N/N=C/c2cc(C)n(-c3ccc(Cl)c(Cl)c3)c2C)c1	D3 antag -94
OCCC1CN(Cc2cc3c(cc2Cl)OCO3)CCN1Cc1ccccc1 (stereo not given)	D3 antag -53
COc1ccc2c(C)c(Cl)c(=O)oc2c1	none
CCOc1ccc(Nc2oc(/C=C/c3cc(OC)c(OC)c(OC)c3)nc2C#N)cc1	none (no result: D3 antag)
CC[C@@H](C)[C@@H]1CN([C@@H](C)CN2CCC[C@H]2CN2C(N)=NC[C@@H]2Cc2ccccc2)C(=N)N1CCCC1CCCC1	none
C(=C\c1ccccc1)/CN1CCN(C(c2ccccc2)c2ccccc2)CC1	D3 antag -63 (no result: DRD3 agonist)
CCC1Nc2ncnc(N3CCOCC3)c2N(Cc2ccc(Cl)cc2)C1=O (stereo not given)	none
Cn1c(-c2sc3ccccc3c2Cl)n[nH]c1=S	D3 antag -75.7
O=C(C[N+]12CCCc3cccc(c31)CCC2)c1ccccc1	none (no result: D3 antag, TRPML1 inh, DRD3 agonist)
CCCN1CCC(C(=O)NC(c2ccc(Cl)cc2)c2ccsc2)CC1 (stereo not given)	D3 antag -56 (no result: TRPML1 inh)
CN(CCOc1ccccc1Cl)Cc1ccccc1	D3 antag -76
O=C(Nc1nc(-c2cccc([N+](=O)[O-])c2)cs1)C(c1ccccc1)c1ccccc1	D3 antag -53
Cc1ccc(NS(=O)(=O)c2c(C)[nH]c(C)c2C(=O)N2CCCCC2)cc1C	D3 antag inconclusive
N#CC1=C(c2ccccc2)/C(=C/c2ccccc2)OC1=O	D3 antag -59
CSCCCNC(=O)c1ccc(OC2CCN(CCc3ccccc3)CC2)cc1	D3 antag -85
CSc1ccc(/C=C/c2ccc3cccc(O)c3n2)cc1	D3 antag -58.2
COc1cccc(C(C)(O)c2nc(-c3ccoc3)cs2)c1 (stereo not given)	D3 antag -95 (no result: TRPML1 inh)
N#Cc1c(NC(=O)c2ccccc2)sc2c1CCC2	none
CN1CCN(Cc2cccc(Oc3ccccc3)c2)CC1	none
COc1cccc(OC)c1OCCCN1CCC(Cc2ccccc2)CC1	D3 antag -95
O=C(COc1ccc2ccc(=O)oc2c1)N1CC[C@@]2(O)CCCC[C@H]2C1	none (no result: TRPML1 agonist, TRPML1 inh)
Cc1ccc(C)c2[nH]c(=O)c(C(c3nnnn3C(C)(C)C)N3CC=C(c4ccc(F)cc4)CC3)cc12 (stereo not given)	D3 antag -51
Cc1cccc(OCCCC(=O)NNC(=O)CCN2CCN(c3ccccc3)CC2)c1	none
CN(Cc1ccccc1)S(=O)(=O)c1ccc(C(=O)Nc2nnc(C3CC3)o2)cc1	D3 antag -63
Cc1nn(-c2ccccc2)c2c1cc1c(=O)n(C)c(=O)nc-1n2-c1cccc(Cl)c1	none (no result: D3 antag)
O=[N+]([O-])c1ccccc1/C=C/c1ccnc2ccccc12	none (no result: D3 antag, TRPML1 inh, DRD3 agonist)
O=C(NC1CCCCC1)c1ccc(OC2CCN(Cc3ccccn3)CC2)cc1	none
COCCn1c(C)cc(C2=NNC(=Nc3ccccc3)SC2)c1C	D3 antag -58
CCN1CCN(c2nc(Nc3cccc(C)c3)nc(N)c2[N+](=O)[O-])CC1	D3 antag -65
CC1CCCN(CCCNC(=O)c2coc3nc4ccccc4nc23)C1 (stereo not given)	none
Cc1ccn2c(Nc3ccc(C(C)C)cc3)c(-c3cccs3)nc2c1	none (no result: D3 antag)
CCC(=O)Nc1cc(-c2nc3cc(C)cc(C)c3o2)ccc1C	none (no result: D3 antag)
O=C(/C=C/Nc1ccccc1)c1ccc(Cl)cc1Cl	none (no result: TRPML1 agonist, TRPML1 inh)
COc1ccc(C(CNC(=O)c2cc3ccccc3cc2OC)N2CCCC2)cc1 (stereo not given)	D3 antag -56
O=C(N/N=C/c1cc([N+](=O)[O-])ccc1O)c1cc(-c2ccccc2)nc2ccccc12	none
NC(=O)CC(NC(=O)Cc1ccc(Br)cc1)c1ccc(N2CCC(Cc3ccccc3)CC2)c([N+](=O)[O-])c1 (stereo not given)	D3 antag -97
CCOc1ccc(NC(=O)CSc2cn(CC(=O)N3CCOCC3)c3ccccc23)cc1	none (no result: D3 antag)
COc1ccccc1CNC(=O)c1ccc(N2Cc3cccc(OC)c3Oc3ncccc32)s1	none (no result: D3 antag)
